Bioassay records (PubChem)
Sfp inh = inhibitors of Bacillus subtilis Sfp phosphopantetheinyl transferase; hit rate 3.5% among 310,000; Biochemical Sfp PPTase activity, qHTS; AID 1490; Q9F4F7; Potency, µM, for the others: largest response in the series, negative = inhibition, hits mostly inhibitors;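 further: the enzyme is Sfp with the accession as filed and its product quenches rhodamine fluorescence; potency means the concentration at half of the fitted maximal effect; 0% = enzyme reaction without inhibitor and -100% = no enzyme wells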
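Reaction rates are the 30-min fluorescence difference (ex 525, em 598 nm) in wells containing 15 nM Sfp, 5 uM rhodamine-CoA and 12.5 uM BHQ-2-YbbR at pH 7.6 with 10 mM MgCl2.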
Coupling enz = coupling enzyme interference in Giardia aldolase counter-screen; activity change, negative = inhibition, % at 58.2 µM, hits read low; coupling enzyme system counterscreen, AmpLite Red fluorescence; hit rate 0.67% among 290,000; AID 2472; in the data active means activity change below about -30%
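First, compound is pin-transferred into glyceraldehyde-3-phosphate coupling-enzyme reagent at 57.5 uM final and held 10 min at RT. Next, substrate, coupling system and AmpLite Red are added. After 20 min RT, fluorescence (525/598 nm) is read.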
Giardia kill = kills Giardia lamblia; Giardia lamblia trophozoite viability; activity change, % at 7.66 µM, hits read low; hit rate 0.15% among 340,000; AID 540267; in the data active means activity change below about -80%; inconclusive means between about -30% and that limit;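 further: parasites exposed to compound for two days anaerobically before the ATP read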
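Trophozoite viability was measured as ATP-dependent luminescence, read 15-30 min after reagent addition. Before that, parasites at 100 cells/well were exposed to compounds for 48 h, anaerobically, at 37 deg C.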
ELG1 DNA repair = inhibitors of ELG1-dependent DNA repair in HEK293T cells. hit rate 2.3% among 330,000. HEK293T ELG1-luciferase reporter, luminescence, 16 h; DNA damage induced by 5-fluorouridine. Potency, µM (titrated, usually from 46.1 µM), without a hit: at the highest dose activity change, negative = inhibition, hits mostly inhibitors; further: potency means the concentration at half of the fitted maximal effect; nearly all actives have a fitted effect of over 55% in size
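Luminescence from the luciferase reporter, measured 30 min after ONE-Glo reagent at room temperature, was the read-out. Beforehand, 2,000 cells per well were exposed for 16 hr at 37 °C to 5-fluorouridine together with compound or vehicle.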
Starred values were filed as active, the others as inactive; ? = inconclusive; nt = no result given. An excerpt weighted towards active compounds, which were near 5.5% of everything screened. Unless noted, the call rests on the fitted dose curve; in most records, active means well fitted curve in the direction sought with a large enough effect; inconclusive means small, poorly fitted or top-dose-only effect, or another doubt; inactive means no such curve, though single readings can be large; an effect the other way counts as inactive or inconclusive. Unless noted, on the % scale 0 is the no-effect control and ±100 the full control effect.

SMILES	Sfp inh	Coupling enz	Giardia kill	ELG1 DNA repair
CCOC(=O)C1(Cc2cccc(OC)c2)CCCN(C(=O)c2cc(C)on2)C1 (configuration not stated)	22%	nt	-24	?
CC(C)(C)NC(=O)NC(=O)CSc1ncccn1	17%	1	9	-5%
CN(C)/C=C/C(=O)c1ccc2noc(-c3ccccc3)c2c1	-1%	5	1	23µM*
COc1ccc(/C=N/Nc2cc(C)nc(NS(=O)(=O)c3ccc(C)cc3)n2)cc1	9%	2	-2	-13%
CC1OC(n2cc(F)c(=O)[nH]c2=O)C(O)C1O (configuration not stated)	17%	2	nt	nt
CCn1c(C)[n+](CCCS(=O)(=O)[O-])c2cc(Cl)c(Cl)cc21	-5%	-1	-6	-11%
Cc1ccc(N2CC(C(=O)N(C)CC(=O)Nc3ccc(Cl)c(C(F)(F)F)c3)CC2=O)cc1 (configuration not stated)	nt	nt	4	?
COC(=O)c1cccc(Nc2nc(-c3cccnc3)nc3ccccc23)c1	-7%	-1	40	7.3µM*
Cc1ccccc1N=Nc1c(O)[nH]c2ccccc12	nt	nt	6	nt
CCOC(=O)c1sc(/N=C/c2c(O)ccc3ccccc23)cc1C	3%	-34*	4	?
CCOC(=O)N1CCN(Cc2nc3cc([N+](=O)[O-])ccc3n2C)CC1	12%	0	-15	0%
COc1ccccc1NC(=O)COc1ccc(/C=N/NC(=O)CSCc2ccc(Cl)cc2)cc1	40µM*	0	6	?
CCOC(=O)c1c(NC(=O)/C=C/C(=O)O)sc(C)c1-c1ccc(C(C)(C)C)cc1	-12%	14	-8	12µM*
CN(C)CCCN(C(=O)c1ccc2c(c1)CCCC2)c1nc2ccc(Cl)cc2s1	35µM*	-1	-4	-8%
Cc1cc(NC(=O)C(C)SCC(=O)OC(C)C(=O)Nc2ccc(F)cc2Cl)no1 (configuration not stated)	nt	nt	1	9%
Cc1oc2cc3oc(=O)c(CCC(=O)N[C@H](C(=O)O)C(C)C)c(C)c3cc2c1C	6%	-3	-12	?
COc1cc(NCCCNC(C)C)c2nccc(C)c2c1	nt	nt	1	nt
COc1ccc(OC)c(-c2cc(C(=O)N3CCN(c4ncccn4)CC3)c3ccccc3n2)c1	9%	0	-6	13µM*
COc1ccc(N2CCN(C(=O)COc3cccc4ccccc34)CC2)cc1	-11%	nt	-1	?
COc1cc2c(c(OC)c1OC)C(c1ccc(O)cc1)CC(=O)O2 (configuration not stated)	-1%	-32*	-5	?
C=CCn1c(SCC(=O)NCc2ccc3c(c2)OCO3)nc2scc(-c3ccccc3)c2c1=O	?	0	6	?
Cc1cc(=O)[nH]c(SCC(=O)c2ccccc2)c1C#N	20µM*	0	-15	15%
COc1ccc2[nH]c3c4c(ccc3c2c1)C(=O)C=CC4=O	6.3µM*	-38*	9	16µM*
c1ccc(C(c2ccccc2)N2CCN(C(c3ccccn3)c3nnnn3C3CCCC3)CC2)cc1 (configuration not stated)	19%	1	17	17%
O=S(=O)(Nc1cccnc1)c1ccc(Br)c2ccccc12	5%	-3	6	2%
SMILES	Sfp inh	Coupling enz	Giardia kill	ELG1 DNA repair
O=[N+]([O-])c1c(NCc2ccccc2)cc(N2CCc3ccccc3C2)c2nonc12	-17%	-40*	3	-18%
Cc1ccc(-c2noc(CN(C(=O)CCCCCN3C(=O)c4ccccc4C3=O)C(C)C)n2)cc1	2%	-2	12	18µM*
COC(=O)c1cccc(S(=O)(=O)N(Cc2ccco2)Cc2cc3cc(OC)ccc3[nH]c2=O)c1	-16%	-5	-5	15µM*
CCOC(=O)c1c(N2C(=O)C=CC2=O)sc(C)c1C	2.5µM*	10	-3	?
COc1ccc(C(=O)NC2CCN(CC(=O)Nc3cccc(OC)c3)CC2)cc1	21%	1	21	-10%
Cn1c(=O)c2c(nc(Br)n2CC(=O)C23CC4CC(CC(C4)C2)C3)n(C)c1=O	?	-3	-5	15µM*
O=C(Nc1nccs1)c1ccc(Br)c(S(=O)(=O)N2CCOCC2)c1	22%	-1	-14	21µM*
COC1=C2C[C@H](C)C[C@H](OC)[C@@H](O)[C@@H](C)C=C(C)[C@H](OC(N)=O)[C@@H](OC)C=CC=C(C)C(=O)NC(=CC1=O)C2=O	nt	nt	6	nt
Cc1nn2c(N)csc2nc1=O	50µM*	-6	nt	3%
O=C(NNC(=O)C1CC(=O)N(Cc2ccccc2)C1)c1ccc(F)cc1 (configuration not stated)	nt	nt	2	8%
Cc1cc(OCC(=O)Nc2ccncc2)ccc1[N+](=O)[O-]	-7%	-1	-17	7.3µM*
Cc1ccc(C)c2[nH]c(=O)c(C(c3nnnn3Cc3ccco3)N3CCc4ccccc4C3)cc12 (configuration not stated)	20µM*	-34*	-16	?
CC(=O)Nc1nc(=O)c2ccccc2s1	?	0	27	?
O=C(CNC(=O)N1CC(=O)Nc2ccccc21)NCc1ccccc1Cl	9%	-1	-25	2%
Cc1cc(C)c(C(=O)/C=C/c2cccs2)c(=O)[nH]1	21%	0	1	?
O=c1[nH]c(/C=C/c2ccc([N+](=O)[O-])cc2)c([N+](=O)[O-])c(=O)[nH]1	0%	6	22	-2%
CCN(CC)CCN(Cc1cc2ccc(C)c(C)c2[nH]c1=O)C(=S)NCc1ccco1	56µM*	-6	31	8%
Cc1cc(Cl)ccc1OCC(=O)NCCOc1nc(N2CCOCC2)nc(N2CCOCC2)n1	11%	4	-8	10µM*
CN(CC(=O)NCc1ccco1)CC(=O)Nc1c(Cl)cccc1Cl	nt	nt	0	-1%
O=C(O)c1ccc(NC(=O)c2ccccc2NC(=O)c2cccc(Br)c2)cc1	15%	4	8	10%
O=C(CCNC(=O)c1ccc(Cl)cc1)Nc1cccc(S(=O)(=O)N2CCCCC2)c1	nt	nt	-2	?
Cc1cc(OCCn2c(CCNC(=O)C3CCCCC3)nc3ccccc32)ccc1Cl	nt	nt	-6	nt
Cc1ccc(/C=N/Nc2cn[nH]c(=O)n2)o1	50µM*	0	-4	15%
O=C(Nc1ccc(-n2cc(Br)cn2)cc1)c1ccncc1	2%	0	-3	-20%
Nc1[nH]nc2nc(N3CCCC3)nc(-c3ccccc3)c12	-15%	0	-1	-1%
Cc1noc(C)c1C(=O)N1CCC2(CCN(Cc3ccncc3)CC2)CC1	6%	3	nt	nt
COc1cccc([C@@H]2Oc3ccc(OC)cc3C[C@H]2OC(=O)Nc2cc(OC)c(OC)c(OC)c2)c1	?	4	nt	nt
CC(C(=O)N(C)C1CCS(=O)(=O)C1)N1C(=O)/C(=C/c2ccco2)SC1=S (configuration not stated)	-26%	-9	-13	-4%
Cc1cccc2c1NC(=O)/C2=C\C(=O)c1cccs1	-13%	-3	4	20%
CCOc1cc(N2CCOCC2)c(OCC)cc1NC(=O)c1cc(-c2ccco2)nc2ccccc12	28µM*	-4	4	2.6µM*
